# In PubChem BioAssay (Tox21):
# Several values for one entry are separate records, joined by “and”; a condition that tells them apart may be missing. Equal values may be shown once. Records with an inconclusive call do not appear. A call without a number means that no potency is given here. Activity calls are given as the source filed them. Calls come from the whole dose curve; as a rule, active = well fitted curve in the direction sought with a large enough effect in the repeat runs; inconclusive = weak or mixed curves; inactive = no such curve, though single readings can be large; an effect the other way counts as inactive or inconclusive.
# Assay: A CellTox Green Cytotoxicity Assay to monitor cytotoxicity in HepG2 cells - 8 hour (AID 1224890); note: nearly all actives have a fitted effect of over 45% in size
# Conditions: CellTox Green fluorescence; series mostly up to 76.8 µM
# Outline: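 HepG2 cells were seeded together with the CellTox Green dye at 600 cells/well, left 5 h at 37 C/5% CO2, then given compounds in DMSO. Fluorescence from dye bound to dead-cell DNA was read repeatedly over 40 h of treatment at 37 C.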
row,Structure (SMILES),Potency
1,N#CC1(N=NC2(C#N)CCCCC2)CCCCC1,inactive
2,CC(C)(C)OOC(C)(C)CCC(C)(C)OOC(C)(C)C,inactive
3,CC(C)(C#N)C(C)(C)C#N,inactive
4,CCCCNC(=O)OCC#CI,inactive
5,Cc1cnc(C2=NC(C)(C(C)C)C(=O)N2)c(C(=O)O)c1 (stereo not given),inactive
6,O=C(N[C@H]1CN2CCC1CC2)c1ccc2c(c1)OCCO2,inactive
7,O=C1NC(=O)C(=O)C(=O)N1,inactive
8,Cc1ccc(N)c(C)c1,inactive
9,CCOP(=S)(S)OCC,inactive
10,CCC[N+](CCC)(CCC)CCC,inactive
11,C=CCOCC1CO1 (stereo not given),inactive
12,CN1C[C@H](C(=O)N[C@]2(C)O[C@@]3(O)[C@@H]4CCCN4C(=O)[C@H](Cc4ccccc4)N3C2=O)C=C2c3cccc4[nH]cc(c34)C[C@H]21,inactive
13,COC(=O)C1(O)c2ccccc2-c2ccccc21,inactive
14,CNC(=O)Oc1cccc(N=CN(C)C)c1,inactive
15,Cc1cccc(C)c1NC1=NCCCS1,inactive
16,CC(CC(C(N)=O)(c1ccccc1)c1ccccc1)N(C)C (stereo not given),inactive
17,COC1=CC(=O)O[C@@H](/C=C/c2ccc3c(c2)OCO3)C1,inactive
18,CCOC(=O)C1OC1(C)c1ccccc1 (stereo not given),inactive
19,c1ccc2c(c1)-c1cccc3cccc-2c13,inactive

# Assay: qHTS assay to identify small molecule antagonists of the estrogen receptor alpha (ER-alpha) signaling pathway using the BG1 cell line in the presence of 0.1 nM 17-beta-estradiol - cell viability counter screen (AID 1259241); note: nearly all actives have a fitted effect of over 40% in size; note: potency is the fitted concentration of half-maximal effect
# Conditions: VM7Luc4E2 (BG1) viability, CellTiter-Fluor protease, 22 h, 0.1 nM estradiol agonist added; series mostly up to 92.4 µM
# Outline: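 VM7Luc4E2, 4,000 cells/well, phenol red-free medium + 10% charcoal-stripped FBS; 24 hr plating; cpd + 0.1 nM E2 final, 22 hr 37C/5% CO2; CellTiter-Fluor 30 min, fluorescence.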
row,Structure (SMILES),Potency
1,C=CC(C)(CCC=C(C)C)OC(=O)c1ccccc1N (stereo not given),inactive
2,CC(O)CN1CCN(CC(=O)[O-])CCN(CC(=O)[O-])CCN(CC(=O)[O-])CC1.[Gd+3] (stereo not given),inactive
3,CCc1cnc(C2=NC(C)(C(C)C)C(=O)N2)c(C(=O)O)c1 (stereo not given),inactive
4,CCOP(=O)(SC(C)CC)N1CCSC1=O (stereo not given),inactive
5,C1CS1,inactive
6,CN(C)c1ccc(N=O)cc1,61.3 µM (active)
7,Cc1ncc(C[n+]2csc(CCO)c2C)c(N)n1,inactive
8,CCC1CCC(=O)O1 (stereo not given),inactive
9,CC1(C)CC(=O)CC(C)(C)N1[O],inactive
10,O=C(O)C(Cl)(Cl)Br,inactive
11,CC1(C)[C@H](C(=O)O[C@H](C#N)c2cccc(Oc3ccccc3)c2)[C@@H]1C=C(Br)Br,inactive
12,Nc1ccccc1C(=O)OCCc1ccccc1,inactive
13,CN1CC[C@]23c4c5ccc(O)c4O[C@H]2[C@@H](O)CC[C@H]3[C@H]1C5,inactive
14,C[C@H]1O[C@H](OC2[C@@H](O)[C@@H](O)C(O)[C@H](O)[C@H]2O)[C@@H](N)C[C@@H]1N=C(N)C(=O)O (stereo not given in full),inactive
15,CC(C)c1ccc(OP(=O)(Oc2ccc(C(C)C)cc2)Oc2ccc(C(C)C)cc2)cc1,inactive
16,CCOP(=O)(O)C(N)=O,inactive
17,SCc1ccccc1,inactive

row,Structure (SMILES),Potency
1,N#CC1(N=NC2(C#N)CCCCC2)CCCCC1,inactive
2,CC(C)(C)OOC(C)(C)CCC(C)(C)OOC(C)(C)C,inactive
3,CC(C)(C#N)C(C)(C)C#N,inactive
4,Cc1cnc(C2=NC(C)(C(C)C)C(=O)N2)c(C(=O)O)c1 (stereo not given),inactive
5,O=C(N[C@H]1CN2CCC1CC2)c1ccc2c(c1)OCCO2,inactive
6,O=C1NC(=O)C(=O)C(=O)N1,inactive
7,Cc1ccc(N)c(C)c1,inactive
8,CCOP(=S)(S)OCC,inactive
9,CCC[N+](CCC)(CCC)CCC,inactive
10,C=CCOCC1CO1 (stereo not given),inactive
11,COC(=O)C1(O)c2ccccc2-c2ccccc21,inactive
12,CNC(=O)Oc1cccc(N=CN(C)C)c1,inactive
13,Cc1cccc(C)c1NC1=NCCCS1,inactive
14,CC(CC(C(N)=O)(c1ccccc1)c1ccccc1)N(C)C (stereo not given),inactive
15,COC1=CC(=O)O[C@@H](/C=C/c2ccc3c(c2)OCO3)C1,inactive
16,CCOC(=O)C1OC1(C)c1ccccc1 (stereo not given),inactive
17,c1ccc2c(c1)-c1cccc3cccc-2c13,inactive

# Assay: qHTS assay to identify small molecule antagonists of the androgen receptor (AR) signaling pathway using the MDA cell line in the presence of 0.5 nM R1881 - cell viability counter screen (AID 1259242); note: nearly all actives have a fitted effect of over 45% in size; note: potency is the fitted concentration of half-maximal effect
# Conditions: MDA-kb2 viability, CellTiter-Fluor protease fluorescence, 16 h; series mostly up to 92.4 µM
# Outline: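 MDA-kb2 cells (human breast carcinoma, stably carrying MMTV-luciferase reporter) were exposed to compounds with 0.5 nM R1881 (final) for 16 hr at 37C, 0% CO2; viability then read as live-cell protease fluorescence (CellTiter-Fluor, 30 min) in the same wells.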
row,Structure (SMILES),Potency
1,C=CC(C)(CCC=C(C)C)OC(=O)c1ccccc1N (stereo not given),inactive
2,CC(O)CN1CCN(CC(=O)[O-])CCN(CC(=O)[O-])CCN(CC(=O)[O-])CC1.[Gd+3] (stereo not given),inactive
3,CCc1cnc(C2=NC(C)(C(C)C)C(=O)N2)c(C(=O)O)c1 (stereo not given),inactive
4,CCOP(=O)(SC(C)CC)N1CCSC1=O (stereo not given),inactive
5,C1CS1,inactive
6,CN(C)c1ccc(N=O)cc1,48.7 µM (active) and 48.6 µM (active)
7,CC(C)(C)NCC(O)c1cc(Cl)c(N)c(C(F)(F)F)c1 (stereo not given),inactive
8,Cc1ncc(C[n+]2csc(CCO)c2C)c(N)n1,inactive
9,CCC1CCC(=O)O1 (stereo not given),inactive
10,CC1(C)CC(=O)CC(C)(C)N1[O],inactive
11,O=C(O)C(Cl)(Cl)Br,inactive
12,CC1(C)[C@H](C(=O)O[C@H](C#N)c2cccc(Oc3ccccc3)c2)[C@@H]1C=C(Br)Br,inactive
13,Nc1ccccc1C(=O)OCCc1ccccc1,inactive
14,CN1CC[C@]23c4c5ccc(O)c4O[C@H]2[C@@H](O)CC[C@H]3[C@H]1C5,inactive
15,C[C@H]1O[C@H](OC2[C@@H](O)[C@@H](O)C(O)[C@H](O)[C@H]2O)[C@@H](N)C[C@@H]1N=C(N)C(=O)O (stereo not given in full),inactive
16,CC(C)c1ccc(OP(=O)(Oc2ccc(C(C)C)cc2)Oc2ccc(C(C)C)cc2)cc1,inactive
17,CCOP(=O)(O)C(N)=O,inactive
18,SCc1ccccc1,inactive
19,N#CC1(N=NC2(C#N)CCCCC2)CCCCC1,inactive

row,Structure (SMILES),Potency
1,CC(C)(C)OOC(C)(C)CCC(C)(C)OOC(C)(C)C,inactive
2,CC(C)(C#N)C(C)(C)C#N,inactive
3,CCCCNC(=O)OCC#CI,60.8 µM (active)
4,Cc1cnc(C2=NC(C)(C(C)C)C(=O)N2)c(C(=O)O)c1 (stereo not given),inactive
5,O=C(N[C@H]1CN2CCC1CC2)c1ccc2c(c1)OCCO2,inactive
6,O=C1NC(=O)C(=O)C(=O)N1,inactive
7,Cc1ccc(N)c(C)c1,inactive
8,CCOP(=S)(S)OCC,inactive
9,CCC[N+](CCC)(CCC)CCC,inactive
10,C=CCOCC1CO1 (stereo not given),inactive
11,CN1C[C@H](C(=O)N[C@]2(C)O[C@@]3(O)[C@@H]4CCCN4C(=O)[C@H](Cc4ccccc4)N3C2=O)C=C2c3cccc4[nH]cc(c34)C[C@H]21,inactive
12,COC(=O)C1(O)c2ccccc2-c2ccccc21,inactive
13,CNC(=O)Oc1cccc(N=CN(C)C)c1,inactive
14,Cc1cccc(C)c1NC1=NCCCS1,inactive
15,CC(CC(C(N)=O)(c1ccccc1)c1ccccc1)N(C)C (stereo not given),inactive
16,COC1=CC(=O)O[C@@H](/C=C/c2ccc3c(c2)OCO3)C1,inactive
17,CCOC(=O)C1OC1(C)c1ccccc1 (stereo not given),inactive
18,c1ccc2c(c1)-c1cccc3cccc-2c13,inactive
